Compound activity as filed in PubChem BioAssay.
KCNQ2 enhance = potentiators of rat KCNQ2 potassium channel | Potassium voltage-gated channel subfamily KQT member 2 (Rattus norvegicus), O88943 | CHO-K1 KCNQ2, FluxOR thallium flux fluorescence; hits give high values | B-score at 10 µM | hit rate 0.54% among 310,000 | AID 2239, 2010;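 active means fluorescence ratio B-score at least 3 SD of library B-scores, with initial fluorescence B-score within 3 of them, cut at about 5.3 in these data; same plate scores as AID 2156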;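 further: B-score of peak minus minimum over baseline fluorescence ratio after K+ and Tl+ stimulus; positive B-score means potentiation of KCNQ2 with more thallium influx and brighter signal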
KCNQ2 block = rat KCNQ2 potassium channel inhibitors, primary screen, cell-based, CHO-K1, FluxOR thallium flux, B-score | 20 min; hits give low values | hit rate 1.1% among 310,000 | Potassium voltage-gated channel subfamily KQT member 2 (Rattus norvegicus), O88943 | B-score at 10 µM;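 active means fluorescence ratio B-score at most minus 3 library SDs, with starting brightness B-score within 2 library SDs, cut at about -5.5 in these data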
Kir21 conf inh = mouse Kir2.1 channel blockers, retest, confirmation, cell-based, FluxOR thallium flux, duplicate | Kir2.1-expressing cells, FluxOR thallium flux fluorescence; hits give low values | hit rate 41% among 2,300 | AID 2032, 2009 | shares compounds with KCNQ2 enhance | Tl flux remaining, % of negative control (hits give low values), % at 10 µM;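 active means Primary-screen hit whose thallium flux fell at least 3 control SD below untreated wells in both duplicates, with normal baseline fluorescence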;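 further: 0% = blank wells without stimulus and 100% = stimulated no-compound controls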
HEK293 ctr = parental HEK293 activity in Kir2.1 inhibitor counter-screen; shares compounds with KCNQ2 enhance; parental HEK293 cells, FluxOR thallium flux fluorescence; 0% = unstimulated blank wells; FluxOR signal as % of negative control (100 = no effect), % at 10 µM; hit rate 19% among 2,300;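 active means dye signal at least 3 control SD above or below untreated wells in both duplicates, raw fluorescence within 3, either direction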;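 further: percent is based on the flux ratio of peak minus minimum fluorescence over baseline F0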
CHO-K1 Tl ctr = nonspecific thallium flux increase in parental CHO-K1, confirmation, counter-screen for KCNQ2 potentiator project, cell-based, FluxOR thallium flux, duplicate. shares compounds with KCNQ2 enhance. parental CHO-K1 cells, FluxOR thallium flux fluorescence; zero = vehicle mean+3SD, 100% = vehicle-minus-blank window. activity increase over 3SD of controls, % at 10 µM. hit rate 43% among 1,200;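 active means signal rise of at least 3 SD above the untreated control mean, in both duplicate wells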;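 further: counter screen of KCNQ2 potentiator hits so any rise reflects channel-independent effects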
KCNQ1 sel pot = human KCNQ1 channel potentiation off-target, confirmation, selectivity assay for KCNQ2 potentiator project, cell-based, CHO, FluxOR thallium flux; shares compounds with KCNQ2 enhance; CHO KCNQ1 stable, FluxOR thallium flux fluorescence; beyond 3SD, as % of vehicle-control signal; activation over 3SD threshold, % at 10 µM; hit rate 28% among 1,200; AID 2283, 2010;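 active means fluorescence ratio rise of at least 3 SD of vehicle wells above their mean, in both replicate wells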;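 further: 0% = vehicle mean plus 3 SD and 100% = vehicle minus unstimulated blank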
KCNQ2 pot conf = rat KCNQ2 channel potentiators, confirmation, cell-based, CHO, FluxOR thallium flux, duplicate; hit rate 68% among 1,200; potentiation, less the hit threshold, % at 10 µM; shares compounds with KCNQ2 enhance; CHO-KCNQ2 cells, FluxOR thallium flux fluorescence;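 active means fluorescence ratio rising 3 SD or more over the vehicle control mean in both replicates, plus primary screen hit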;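 further: peak minus minimum thallium fluorescence divided by baseline after K/Tl stimulus; 0% = vehicle mean plus 3 SD and 100% = vehicle minus unstimulated blank difference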
Kir21 spec = mouse Kir2.1 channel activation off-target, confirmation, selectivity assay for KCNQ2 potentiator project, cell-based, HEK293, FluxOR thallium flux; activity over 3SD threshold, % at 10 µM; hit rate 2% among 1,200; HEK293 Kir2.1, FluxOR thallium flux fluorescence; shares compounds with KCNQ2 enhance; AID 2345, 2010;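 active means fluorescence ratio rise of at least 3 SD above the vehicle-control mean, seen in both replicates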;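 further: 0% = vehicle mean plus 3 SD and 100% = vehicle minus no-stimulus blank window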
KCNQ2 W236L pot = potentiators of retigabine-insensitive KCNQ2 W236L, mechanism study for KCNQ2 potentiator project, cell-based, rat KCNQ2 W236L, CHO, automated patch clamp; shares compounds with KCNQ2 enhance; automated patch clamp current; current increase over 3SD of negative controls (%), hits give high values, % at 25 µM; hit rate 10% among 940;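 active means current increase at least 3 SD of the untreated controls above them in both duplicate recordings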
Target sequence (O88943 whole entry W236L, looked up): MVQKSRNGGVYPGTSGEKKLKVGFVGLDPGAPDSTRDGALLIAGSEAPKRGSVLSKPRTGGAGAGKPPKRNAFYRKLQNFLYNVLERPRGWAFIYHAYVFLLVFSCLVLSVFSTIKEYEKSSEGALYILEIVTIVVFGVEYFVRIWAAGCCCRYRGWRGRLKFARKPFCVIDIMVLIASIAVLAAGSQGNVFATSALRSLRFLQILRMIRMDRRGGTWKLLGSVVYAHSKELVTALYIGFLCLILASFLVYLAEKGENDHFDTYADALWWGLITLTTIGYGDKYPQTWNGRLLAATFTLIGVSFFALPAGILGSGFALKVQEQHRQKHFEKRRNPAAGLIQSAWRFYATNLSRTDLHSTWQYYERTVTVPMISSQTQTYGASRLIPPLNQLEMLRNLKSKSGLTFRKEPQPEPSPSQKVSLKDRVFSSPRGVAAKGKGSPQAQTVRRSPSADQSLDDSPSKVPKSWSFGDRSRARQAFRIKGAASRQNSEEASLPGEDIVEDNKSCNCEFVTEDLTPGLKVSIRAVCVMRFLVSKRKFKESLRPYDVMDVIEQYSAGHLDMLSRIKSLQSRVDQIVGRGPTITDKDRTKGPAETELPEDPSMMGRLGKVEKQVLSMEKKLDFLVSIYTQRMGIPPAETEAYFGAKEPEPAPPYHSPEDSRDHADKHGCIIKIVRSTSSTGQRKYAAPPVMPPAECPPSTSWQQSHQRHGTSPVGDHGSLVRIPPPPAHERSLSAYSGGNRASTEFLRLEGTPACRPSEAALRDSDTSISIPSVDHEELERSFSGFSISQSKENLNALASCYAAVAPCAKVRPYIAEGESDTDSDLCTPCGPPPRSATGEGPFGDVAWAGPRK
* marks the source's active call; other numbers are inactive results; i = inactive; nt = no result given. In the library only some 1.6% were active in any assay of this set; here they are far more common.

SMILES | KCNQ2 enhance | KCNQ2 block | Kir21 conf inh | HEK293 ctr | others
O=C(CCNS(=O)(=O)c1ccc(Br)s1)NCc1ccc(F)cc1 | 0.09 | i | nt | nt
CCNCc1cc(Cl)c(OCc2ccccc2)c(OCC)c1 | nt | i | 42%* | i
COC(=O)CSc1ccccc1C(=O)OC | nt | i | nt | nt
Clc1ccc(OCCCNCc2ccccc2)c2ccccc12 | -7.6 | -7.6* | 14%* | 74%*
O=C1CC2(CCN(C(=O)COc3ccc(Cl)cc3)CC2)Oc2ccccc21 | nt | i | nt | nt
CCOc1cc(CNC(C)(C)CO)cc(Br)c1OCc1ccc(Cl)cc1Cl | -7.7 | -7.7* | 22%* | i
Cc1ccc(-c2oc3ccccc3c(=O)c2O)cc1 | 5.6* | i | i | 162%* | CHO-K1 Tl ctr=-21;KCNQ1 sel pot=-22;KCNQ2 pot conf=21*;Kir21 spec=-37;KCNQ2 W236L pot=i
Cc1cc(NC(=O)CCC(=O)N(CC(=O)NC2CCCC2)c2ccc(Cl)cc2)no1 | 1.9 | i | nt | nt
CCOC(=O)c1c(NC(=O)OC)sc2c1CCC2 | 0.81 | i | nt | nt
Cc1ccc(NC(=O)CNC(=O)CC23CC4CC(CC(C4)C2)C3)c(O)c1 | 10* | i | i | i | CHO-K1 Tl ctr=-6;KCNQ1 sel pot=-17;KCNQ2 pot conf=25*;Kir21 spec=-23;KCNQ2 W236L pot=i
COCCNC(=O)CN(Cc1ccccc1)C(=O)CCC(=O)Nc1nccs1 | 0.66 | i | nt | nt
CN(Cc1ccco1)C(=O)c1ccc(CNS(=O)(=O)c2ccc3c(c2)C(C)(C)C(=O)N3C)cc1 | 0.67 | i | nt | nt
COc1ccccc1/C=C(/C#N)C(=O)O | 0.63 | i | nt | nt
O=C(c1ccco1)N(Cc1ccc(Cl)cc1)Cc1ccco1 | nt | i | nt | nt
CCc1ccc(C2C(C#N)=C(N)C(C#N)(C#N)C3=CCC(C(C)(C)C)CC32)cc1 (centres undefined) | 0.99 | i | i | i
COc1ccc(S(=O)(=O)N2CCCC2C(=O)NCc2ccccc2Cl)cc1 (centres undefined) | nt | i | nt | nt
COc1ccc(Cl)cc1NC(=O)CCNC(=O)OCc1ccccc1 | nt | i | nt | nt
CCOC(=O)N1CCN(c2cc(=O)n(-c3cccc(C)c3)c(=O)[nH]2)CC1 | 0.9 | i | nt | nt
O=C(Cn1c(NCCCO)nc2ccccc21)c1ccc(Cl)cc1Cl | 1.9 | i | nt | nt
COc1ccc(CN2CCC(C(=O)c3ccc(Cl)cc3)CC2)cc1 | 0.34 | i | 20%* | i
NC(=O)COC(=O)c1ccc(-c2ccccc2)cc1 | 2.1 | i | nt | nt
CC1(C)OC2CC3C4CC(F)C5=CC(=O)C=CC5(C)C4(F)C(O)CC3(C)C2(C(=O)CO)O1 (centres undefined) | 0.11 | i | nt | nt
CC(=O)NC(Cc1c[nH]c2ccccc12)C(=O)OCC(=O)Nc1cc(C)on1 (centres undefined) | 0.63 | i | nt | nt
O=C(COC(=O)c1cccnc1Cl)NCCC1=CCCCC1 | 0.23 | i | nt | nt
O=C(CCC1CCCCC1)Nc1ccccc1-c1ccccc1 | 12* | i | i | i | CHO-K1 Tl ctr=38*;KCNQ1 sel pot=-12;KCNQ2 pot conf=74*;Kir21 spec=-41;KCNQ2 W236L pot=i
SMILES | KCNQ2 enhance | KCNQ2 block | Kir21 conf inh | HEK293 ctr | others
Cc1cc(/C=C2\SC(=S)NC2=O)cc(C)c1O | 0.89 | i | nt | nt
COc1ccc(-c2nc(N3CCCCCC3)sc2C(=O)c2ccccc2)cc1 | nt | i | nt | nt
Nc1nc(C2CCOCC2)cs1 | nt | i | nt | nt
CC(C(=O)N1c2ccc(F)cc2CCC1C)N1C(=O)c2ccccc2C1=O (centres undefined) | 7.6* | i | i | 123%* | CHO-K1 Tl ctr=103*;KCNQ1 sel pot=-9;KCNQ2 pot conf=-12;Kir21 spec=-32
CCCCn1c(-c2csc(C(C)C)c2)n[nH]c1=S | 8.1* | i | nt | nt | CHO-K1 Tl ctr=-2;KCNQ1 sel pot=22*;KCNQ2 pot conf=3.4*;Kir21 spec=-55;KCNQ2 W236L pot=40%*
O=C(Nc1ccc2[nH]ncc2c1)c1ccccc1Cl | 0.61 | i | nt | nt
C=CCn1c(SCC(=O)Nc2ccc(C(=O)O)cc2)nnc1-c1cccnc1 | nt | i | nt | nt
O=S(=O)(/C(=C/c1ccc(C(F)(F)F)cc1)c1nc2ccccc2[nH]1)c1ccccc1 | -7.8 | -7.8* | i | i
COc1cc2c(cc1OC)C(C(=O)NCCN(C)C)C(c1cccs1)N(C)C2=O (centres undefined) | 0.33 | i | nt | nt
COc1ccc(C(=O)CCS(=O)(=O)c2ccc(F)cc2)cc1OC | 6.6* | i | i | i | CHO-K1 Tl ctr=36*;KCNQ1 sel pot=60*;KCNQ2 pot conf=24*;Kir21 spec=-52;KCNQ2 W236L pot=6.0%*
CCOC(=O)c1c(-c2ccc(C)cc2)csc1NC(=O)C1CCCO1 (centres undefined) | 0.38 | i | nt | nt
COc1ccc2c(c1)CC(N1CCN(C)CC1)c1cc(OC)ccc1S2 (centres undefined) | nt | i | nt | nt
Cc1occc1C(=O)Nc1ccc2c(c1)CCC2 | 7.2* | i | i | i | CHO-K1 Tl ctr=-4;KCNQ1 sel pot=-4;KCNQ2 pot conf=32*;Kir21 spec=-44;KCNQ2 W236L pot=i
O=C(Oc1ccccc1)c1cccnc1Oc1ccccc1 | 0.07 | i | nt | nt
Cc1ccc2c(c1)N(CC(=O)NC1CCCCCC1)C(=O)c1cccnc1O2 | nt | i | nt | nt
CC(C(=O)Nc1ccccc1)C(=O)Nc1ccccc1 | 0.59 | i | nt | nt
O=C(Cc1ccc(Cl)c(Cl)c1)NC1CCCCCC1 | 7.2* | i | i | i | CHO-K1 Tl ctr=-1;KCNQ1 sel pot=0.5*;KCNQ2 pot conf=0.8*;Kir21 spec=-33;KCNQ2 W236L pot=i
CCOC(=O)Cn1c2ccccc2n2nc(CCC(=O)O)c(=O)nc12 | 0.73 | i | nt | nt
